CBX7 AlphaScr: CBX7 inhibition, primary AlphaScreen; O95931; AlphaScreen His6-CBX7 / biotin-H3K27me3 peptide binding; hits give low values; normalised signal (fraction of DMSO) (test concentration not listed); hit rate 1.1% among 66,000; AID 1224903; in the data active = normalised signal below about 0.5
Target sequence (O95931 whole entry, looked up): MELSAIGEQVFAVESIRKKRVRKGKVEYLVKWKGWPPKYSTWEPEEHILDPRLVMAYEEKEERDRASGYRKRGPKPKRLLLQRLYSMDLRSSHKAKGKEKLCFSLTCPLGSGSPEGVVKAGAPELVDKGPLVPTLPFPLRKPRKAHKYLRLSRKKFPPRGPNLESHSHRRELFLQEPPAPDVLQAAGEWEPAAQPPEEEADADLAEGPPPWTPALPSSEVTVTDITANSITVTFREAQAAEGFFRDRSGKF
Active calls of the source: *. The full list was thinned out, with hits kept by preference.

SMILES	CBX7 AlphaScr
O=C(CN1CCCCCC1)Nc1c2c(nc3c1CCC3)CCCC2	0.074*
COc1ccc(NC2c3ccccc3C(=O)N2Cc2ccccc2Cl)cc1 (centres undefined)	0.82
COc1ccc(OCc2nc(C#N)c(N3CCN(c4ccc(OC)cc4)CC3)o2)cc1	0.69
CCOC(=O)c1cnc2c(OC)cccc2c1N1CCN(c2ccccc2)CC1	0.56
O=C(Nc1ccc2[nH]c(=O)[nH]c2c1)c1ncn[nH]1	0.39*
CCCOc1nnc(-c2ccc(C)c(S(=O)(=O)N(C)C)c2)c2ccccc12	1
Cc1ccccc1-c1nc(CS(=O)(=O)CC(=O)NCCCN(CC(C)C)CC(C)C)c(C)o1	0.97
COc1ccc(OC)c(NC(=O)c2c(NCc3ccc(OC)c(OC)c3)sc3c2CCC3)c1	0.71
CCCCN(CC)S(=O)(=O)c1ccc(C(=O)Nc2nc(-c3ccncc3)cs2)cc1	1
Cc1ccc(NC(=O)c2cnn(-c3ccccc3)c2C2CCN(C(=O)OC(C)(C)C)CC2)c(C)c1	0.9
COc1cc(OC)c(NC(=O)CNC(=O)Cn2cnc3sc(C)c(C)c3c2=O)cc1Cl	0.89
CCCn1cnc2cc(NCc3ccc(OC)c(OC)c3)ccc21	0.81
COc1ccc(CC(=O)NCCc2cc3cc(C)c(C)cc3[nH]c2=O)cc1OC	0.88
Cc1ccc(Nc2c(-c3ccccn3)nc3cccc(C)n23)cc1	0.0014*
COc1ccc(Cc2nc3cc(C(=O)O)ccc3[nH]c2=O)cc1	0.89
COc1ccc(NC(=O)c2cnc(N3CCN(c4ccccc4OC)CC3)c3ccccc23)c(OC)c1	0.99
Cc1nn(C)c(C)c1S(=O)(=O)N(CC(=O)Nc1cccc(Cl)c1C)c1ccc(C(C)C)cc1	0.97
O=C(CCn1nc(-c2ccc(Cl)cc2)ccc1=O)NC1CCCC1	0.98
COc1ccccc1OCCCCCCc1c(C)n[nH]c1C	0.5*
CCCCCC1CCC(c2ccc(-c3nc(-c4ccncc4)no3)cc2)CC1 (centres undefined)	1
COc1ccccc1N1CCN(Cc2cc(Br)c(O)c3ncccc23)CC1	0.013*
CCCCN(CCCC)C(=O)C1CCN(S(=O)(=O)c2c(C)noc2/C=C/c2cccs2)CC1	0.85
COc1ccc(CNC(=O)CN2C(=O)CC(C)(C)Sc3ccccc32)cc1	0.95
Nc1nonc1C(=O)NCCNS(=O)(=O)c1ccccc1	0.96
CC(=O)Nc1ccc(Nc2nc(-c3sc(NC(C)=O)nc3C)cs2)cc1	0.92
SMILES	CBX7 AlphaScr
COc1ccc(C(=O)c2nocc2C(=O)c2cccs2)cc1	1
Cc1nc2c(-c3ccccc3)c(C)nn2c(C)c1CCC(=O)Nc1ccccc1	1.1
COc1ccc(-c2nnc(Nc3ccc(Cl)cc3)c3ccccc23)cc1	0.97
CCOC(=O)c1ccc(NC(=O)COc2ccc(OC)cc2)cc1	1.3
CCOc1ccc2nc(N3CCCC(C(=O)N4CCN(C)CC4)C3)sc2c1 (centres undefined)	0.38*
Cc1cccc(C)c1NC(=O)C(c1ccccc1)N(C)C(=O)c1cnccn1 (centres undefined)	0.98
CCCCN1CCCc2cc(CN(CCCN3CCOCC3)C(=O)Nc3ccc(CC)cc3)ccc21	0.23*
Cc1nnc2ccc(NCCc3ccccc3)nn12	0.98
CCc1ccc(-c2nc(C(=O)NCC(OC)OC)c(C)o2)cc1	0.99
Cc1nnc(NC(=O)c2ccc(S(=O)(=O)N3CCOCC3)cc2)o1	0.51
COc1ccc(OC)c(NC(=O)c2c(NCc3ccncc3)sc3c2CCC(C)C3)c1 (centres undefined)	0.65
CCCCCCc1cc(-c2[nH]ncc2-c2ccc(Br)cc2)c(O)cc1OC	0.58
COc1cc(OC)cc(-c2nnc(NC(=O)c3ccc(S(=O)(=O)N4CCCCCC4)cc3)o2)c1	0.8
O=C(O)c1cccc(Nc2nc(-c3ccccc3)cs2)c1	1
CN(C)CCNC(=O)c1ccc2c(c1)N(Cc1cccc(Cl)c1)C(=O)c1ccccc1S2=O (centres undefined)	1.2
CCOC(=O)C1CCN(c2c(N3CCN(c4cccc(C)c4)C(C)C3)c(=O)c2=O)CC1 (centres undefined)	1.1
CN(C(=O)CCc1nc(-c2ccccc2F)no1)c1ccccc1F	0.94
COc1cccc(N2C(=O)C(CC(=O)Nc3ccc(F)cc3)N(Cc3ccc4c(c3)OCO4)C2=O)c1 (centres undefined)	1
COc1ccc(Nc2cc(C(=O)NCCCN(C)Cc3ccccc3)c3ccccc3n2)cc1OC	0.44*
O=C(CCN1C(=O)COc2ccccc21)NCc1ccccn1	0.16*
Clc1ccc(Cn2c(CNc3ccccc3)nc3ccccc32)cc1	0.94
CCOc1ccc2nc(N3CCCC(C(=O)Nc4ccc(F)cc4F)C3)sc2c1 (centres undefined)	1
COC(=O)CNC(=O)c1c(-c2ccccc2)noc1C	0.91
COc1ccccc1N1CCN(c2ncc(C(=O)Nc3ccc(Br)cc3C)c3ccccc23)CC1	1.1
COC(=O)c1c[nH]n2c(=O)c(Cc3ccccc3F)c(C)nc12	1.2
SMILES	CBX7 AlphaScr
Cc1ccc(Nc2c(-c3c(F)cccc3Cl)nc3cccc(C)n23)cc1	0.96
CCN(CCCNC(=O)CN1C(=O)COc2ccc(C(C)(C)C)cc21)c1cccc(C)c1	0.27*
CCc1ccc(S(=O)(=O)Nc2ccc3oc4c(c3c2)CC(C(C)(C)C)CC4)cc1 (centres undefined)	0.78
Cc1oc(-c2cccs2)nc1CN1CCCC(C(=O)NC2CCCCC2)C1 (centres undefined)	0.83
CCOC(=O)c1cnc2c(C)cc(Cl)cc2c1Nc1ccc(OC)cc1	0.99
CCN(CC)C(=O)c1ccc2c(c1)N(Cc1cccc(Cl)c1)C(=O)c1ccccc1S2(=O)=O	0.82
Cc1[nH]c2ccccc2c1CCNC(=O)NC(=O)c1cccs1	0.51
COc1ccc(NC(=O)c2cn(CC(C)C)c(=O)c3cc(OC)c(OC)cc23)c(OC)c1	1.2
CCCc1cc(-c2onc(C)c2-c2ccc3c(c2)OCCCO3)c(O)cc1OC	0.68
Cc1cc(C)cc(-c2nc(-c3ccccc3)no2)c1	1.3
Cc1ccc(-c2nc(CS(=O)(=O)CC(=O)NCCC(C)C)c(C)o2)cc1	1
CCN(CC)CC(O)Cn1c(C)c(C)c2ccccc21 (centres undefined)	0.97
COc1ccc(Nc2c(-c3ccsc3)nc3cnccn23)cc1OC	0.95
COc1ccc(C2NC(C(=O)O)Cc3[nH]cnc32)cc1CSc1nc2ccccc2[nH]1 (centres undefined)	0.5*
COc1ccc(OC2C(=O)N(c3ccc(C)c(Cl)c3)C2c2ccc(OC)c(OC)c2)cc1 (centres undefined)	0.9
O=C(CN1CCCCC1)Nc1c2c(nc3c1CCC3)CCCC2	0.45*
Cc1ccc(C)c(N2CCN(C(=O)C3CCN(c4nc5ccccc5[nH]4)CC3)CC2)c1	1.1
COc1cc2[nH]c(=O)n(Cc3ccc(C(=O)NCCN(C)C)cc3)c(=O)c2cc1OC	1
COc1ccccc1-n1cnc2cc(NCc3ccc(N(C)C)cc3)ccc21	0.24*
O=C(CCCC1=NS(=O)(=O)c2ccccc2N1)Nc1nc2ccc(Cl)cc2s1	1
Cc1nnc(NC(=O)c2ccc(S(=O)(=O)N3CCCC3)cc2)o1	0.024*
CCC1Oc2ccc(C)cc2N(CC(=O)NCc2ccc(C)cc2)C1=O (centres undefined)	1
COc1ccc(S(=O)(=O)Nc2cccc(C)c2C)c2cccnc12	1
COCCN(CCOC)S(=O)(=O)c1ccc(C(=O)Nc2nnc(-c3cccc(OC)c3)o2)cc1	0.95
COc1cc(Nc2nc(-c3cc(C)ccc3C)cs2)c(OC)cc1Cl	0.69
SMILES	CBX7 AlphaScr
COc1ccc(C(=O)Nc2nc(-c3ccccc3)cs2)cc1OC	0.83
CC1(C)CC(=O)N(CC(=O)N2CCc3ccccc3C2)c2ccccc2S1(=O)=O	0.98
CCOc1ccccc1NC(=O)CSc1nccn1-c1ccc(Cl)cc1	0.31*
COc1ccc(C2(CNCC(O)COc3ccccc3)CCCC2)cc1OC (centres undefined)	1
Cc1ccc(Cn2nc(C)c(NC(=O)c3cc(-c4ccc(Br)cc4)on3)c2C)cc1	1.2
COc1ccccc1OCC(=O)Nc1c(C(=O)c2ccc(Cl)cc2)oc2ccccc12	1
